Assay results reported in PubChem BioAssay.
Activity calls are given as the source filed them.

Columns and labels:
[1] = test system: PRMT1 (protein arginine N-methyltransferase 1); assay: PRMT1 binders on small-molecule microarrays, primary screen, biochemical, small-molecule microarray, 635 nm fluorescence (AID 1088); conditions: small-molecule microarray binding, higher = more signal;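 further: binding of Prmt1 protein to compounds spotted on small-molecule microarray slides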
[2] = yeast growth modulation, basal conditions, primary screen, YJM789 clinical isolate, OD600, 24 h (AID 1089);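 further: growth of clinical yeast isolate S. cerevisiae YJM 789 seeded 1000 cells per well; test concentration not given here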; conditions: S. cerevisiae YJM789 growth, higher = more signal, called active from +8 up or from −8 down
[3] = fission yeast growth modulation, primary screen, strain 972, OD600, 24 h, no modulator (AID 1090);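 further: basal condition with compound alone and no growth modifier present; test concentration not given here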; conditions: S. pombe 972 growth, higher = more signal, called active from +8 up or from −8 down
[4] = S. cerevisiae growth modulation with rapamycin, primary screen, strain BY4716, OD600, 96 h (AID 1091); conditions: higher = more signal, called active from +8 up or from −8 down; further: test concentration not given here
[5] = biological target: Torsin-1A-interacting protein 2 (Homo sapiens) (UniProt Q8NFQ8); assay: LULL1 binders on small-molecule microarray, primary screen, cell lysate, human LULL1 lysate, 635/667 nm fluorescence (AID 1092); conditions: hLULL1 lysate binding, 635 nm fluorescence, higher = more signal;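 further: probe is lysate of COS7 cells overexpressing human LULL1; score merges per-feature 667 nm fluorescence with signal-to-noise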
[6] = E. coli growth modulation, two-sided OD650, primary screen, E. coli filamentation project, strain DRC41, 24 h (AID 1093); conditions: OD650, 24 h, higher = more signal, called active from +8 up or from −8 down;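 further: MC1000 strain lacking acrAB efflux and sulA so SOS filamentation is blocked; test concentration not given here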
[7] = small-molecule microarray binders of probe aLefty2, primary screen, biochemical, biotinylated probe, 635/667 nm fluorescence (AID 1094); conditions: higher = more signal;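 further: score merges spot fluorescence near 667 nm with spot signal-to-noise ratio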
[8] = test system: Noggin (protein binding on small-molecule microarray); assay: Noggin binders on small-molecule microarray, primary screen, biochemical, 635/667 nm fluorescence (AID 1095); conditions: 635 nm fluorescence, higher = more signal;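 further: score merges 667 nm feature fluorescence with signal to noise over triplicate slides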
[9] = biological target: Neurogenic locus notch homolog protein 3 (Homo sapiens) (UniProt Q9UM47); assay: NOTCH3 binders on small-molecule microarray, primary screen, biochemical, 635/667 nm fluorescence (AID 1096); conditions: NOTCH3 binding, 635 nm fluorescence, higher = more signal
[10] = small-molecule microarray binders of probe aEGFR, primary screen, biochemical, biotinylated probe, 635/667 nm fluorescence (AID 1097); conditions: higher = more signal;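 further: probe is a biotinylated anti-EGFR antibody binding compounds printed on slides; score combines fluorescence near 667 nm and signal to noise of each spot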
[11] = test system: Plasmodium falciparum Sir2 (PF13_0152, Sir2A); assay: pfSir2 binders on small-molecule microarrays, primary screen, biochemical, small-molecule microarray, 635 nm fluorescence (AID 1098); conditions: small-molecule microarray binding, fluorescence 635 nm; higher = more signal;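 further: score merges spot fluorescence intensity with its signal-to-noise ratio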
[12] = small-molecule microarray binders of probe aDKK1, primary screen, biochemical, biotinylated probe, 635/667 nm fluorescence (AID 1099); conditions: higher = more signal;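 further: score merges 667nm spot fluorescence with signal to noise across triplicate slides; reference of the scale not given here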
[13] = small-molecule microarray binders of probe aCHRDL2, primary screen, biochemical, biotinylated probe, 635/667 nm fluorescence (AID 1100); conditions: higher = more signal
[14] = splicing luciferase reporter signal modulators, primary screen, spliceosome inhibition project, cell-based, HEK293, splice +/- reporter (AID 1101); conditions: luminescence, 24 h, higher = more signal, called active from +8 up or from −8 down;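 further: HEK293 cells carrying a splicing-competent luciferase reporter gene; test concentration not given here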
[15] = biological target: Fibroblast growth factor 10 (Homo sapiens) (UniProt O15520); assay: FGF10 binders on small-molecule microarrays, primary screen, biochemical, small-molecule microarray, 635 nm fluorescence (AID 1102); conditions: FGF10 binding, fluorescence 635 nm, higher = more signal
[16] = test system: glycogen synthase kinase-3 (GSK3A per assay name; protocol says GSK3B); assay: GSK3 binders on small-molecule microarrays, primary screen, biochemical, small-molecule microarray, 635 nm fluorescence, GSK3A (AID 1103); conditions: small-molecule microarray binding, fluorescence 635 nm; higher = more signal; further: the record names both GSK3A and GSK3B
[17] = biological target: Epidermal growth factor receptor (Homo sapiens) (UniProt P00533); assay: EGFR binders on small-molecule microarrays, primary screen, biochemical, small-molecule microarray, 635 nm fluorescence (AID 1104); conditions: EGFR binding, higher = more signal;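 further: score merges 667 nm emission intensity with spot signal to noise over triplicate slides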
[18] = biological target: Follistatin-related protein 3 (Homo sapiens) (UniProt O95633); assay: FSTL3 binders on small-molecule microarrays, primary screen, biochemical, small-molecule microarray, 635 nm fluorescence (AID 1105); conditions: FSTL3 binding, higher = more signal;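 further: score merges emission near 667 nm and signal to noise per printed spot across three slides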
[19] = biological target: Dickkopf-related protein 1 (Homo sapiens) (UniProt O94907); assay: DKK1 binders on small-molecule microarrays, primary screen, biochemical, small-molecule microarray, 635 nm fluorescence scan (AID 1106); conditions: DKK1 binding, higher = more signal;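 further: score merges emission near 667 nm with signal to noise over three replicate slides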
[20] = test system: Inhibin beta A chain (activin A); assay: INHBA (activin A) binders on microarrays, primary screen, biochemical, small-molecule microarray, 635 nm fluorescence scan (AID 1107); conditions: small-molecule microarray binding, higher = more signal;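 further: mouse activin A protein probed at 4.33 µg/mL on printed slides; score merges bound-protein fluorescence near 667 nm with spot signal-to-noise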

Sequence of Follistatin-related protein 3 (Homo sapiens) (O95633 whole entry, looked up): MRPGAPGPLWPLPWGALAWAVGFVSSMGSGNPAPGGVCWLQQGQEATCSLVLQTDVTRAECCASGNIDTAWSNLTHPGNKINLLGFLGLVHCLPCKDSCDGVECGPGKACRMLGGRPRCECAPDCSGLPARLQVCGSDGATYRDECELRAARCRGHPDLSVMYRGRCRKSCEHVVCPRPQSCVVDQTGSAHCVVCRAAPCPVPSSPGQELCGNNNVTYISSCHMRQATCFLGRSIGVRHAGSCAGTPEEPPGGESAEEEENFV
Sequence of Torsin-1A-interacting protein 2 (Homo sapiens) (Q8NFQ8 whole entry, looked up): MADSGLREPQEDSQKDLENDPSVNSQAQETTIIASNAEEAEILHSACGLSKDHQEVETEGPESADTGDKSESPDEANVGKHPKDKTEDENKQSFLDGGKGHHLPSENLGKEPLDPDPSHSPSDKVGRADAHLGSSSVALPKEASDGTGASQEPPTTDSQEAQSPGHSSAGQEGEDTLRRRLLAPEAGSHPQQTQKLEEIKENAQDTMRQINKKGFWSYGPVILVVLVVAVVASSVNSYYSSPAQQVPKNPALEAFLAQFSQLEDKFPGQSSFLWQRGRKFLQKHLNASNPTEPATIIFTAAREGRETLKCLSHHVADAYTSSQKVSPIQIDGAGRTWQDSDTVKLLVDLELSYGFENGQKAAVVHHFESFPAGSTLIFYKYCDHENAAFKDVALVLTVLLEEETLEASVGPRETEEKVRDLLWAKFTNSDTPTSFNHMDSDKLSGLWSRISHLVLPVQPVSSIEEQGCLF
Sequence of Dickkopf-related protein 1 (Homo sapiens) (O94907 whole entry, looked up): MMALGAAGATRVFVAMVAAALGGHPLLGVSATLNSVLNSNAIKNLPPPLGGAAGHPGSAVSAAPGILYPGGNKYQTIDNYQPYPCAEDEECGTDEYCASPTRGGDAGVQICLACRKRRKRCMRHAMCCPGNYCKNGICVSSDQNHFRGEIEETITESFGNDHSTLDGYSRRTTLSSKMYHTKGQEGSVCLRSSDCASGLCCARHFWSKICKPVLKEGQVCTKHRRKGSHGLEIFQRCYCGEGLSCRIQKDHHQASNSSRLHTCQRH
Sequence of Fibroblast growth factor 10 (Homo sapiens) (O15520 whole entry, looked up): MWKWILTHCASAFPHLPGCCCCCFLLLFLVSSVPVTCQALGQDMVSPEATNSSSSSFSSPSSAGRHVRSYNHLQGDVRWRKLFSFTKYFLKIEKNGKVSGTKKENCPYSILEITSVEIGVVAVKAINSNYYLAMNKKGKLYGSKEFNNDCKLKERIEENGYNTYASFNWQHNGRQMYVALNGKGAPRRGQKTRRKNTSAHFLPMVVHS
Sequence of Neurogenic locus notch homolog protein 3 (Homo sapiens) (Q9UM47 whole entry, looked up): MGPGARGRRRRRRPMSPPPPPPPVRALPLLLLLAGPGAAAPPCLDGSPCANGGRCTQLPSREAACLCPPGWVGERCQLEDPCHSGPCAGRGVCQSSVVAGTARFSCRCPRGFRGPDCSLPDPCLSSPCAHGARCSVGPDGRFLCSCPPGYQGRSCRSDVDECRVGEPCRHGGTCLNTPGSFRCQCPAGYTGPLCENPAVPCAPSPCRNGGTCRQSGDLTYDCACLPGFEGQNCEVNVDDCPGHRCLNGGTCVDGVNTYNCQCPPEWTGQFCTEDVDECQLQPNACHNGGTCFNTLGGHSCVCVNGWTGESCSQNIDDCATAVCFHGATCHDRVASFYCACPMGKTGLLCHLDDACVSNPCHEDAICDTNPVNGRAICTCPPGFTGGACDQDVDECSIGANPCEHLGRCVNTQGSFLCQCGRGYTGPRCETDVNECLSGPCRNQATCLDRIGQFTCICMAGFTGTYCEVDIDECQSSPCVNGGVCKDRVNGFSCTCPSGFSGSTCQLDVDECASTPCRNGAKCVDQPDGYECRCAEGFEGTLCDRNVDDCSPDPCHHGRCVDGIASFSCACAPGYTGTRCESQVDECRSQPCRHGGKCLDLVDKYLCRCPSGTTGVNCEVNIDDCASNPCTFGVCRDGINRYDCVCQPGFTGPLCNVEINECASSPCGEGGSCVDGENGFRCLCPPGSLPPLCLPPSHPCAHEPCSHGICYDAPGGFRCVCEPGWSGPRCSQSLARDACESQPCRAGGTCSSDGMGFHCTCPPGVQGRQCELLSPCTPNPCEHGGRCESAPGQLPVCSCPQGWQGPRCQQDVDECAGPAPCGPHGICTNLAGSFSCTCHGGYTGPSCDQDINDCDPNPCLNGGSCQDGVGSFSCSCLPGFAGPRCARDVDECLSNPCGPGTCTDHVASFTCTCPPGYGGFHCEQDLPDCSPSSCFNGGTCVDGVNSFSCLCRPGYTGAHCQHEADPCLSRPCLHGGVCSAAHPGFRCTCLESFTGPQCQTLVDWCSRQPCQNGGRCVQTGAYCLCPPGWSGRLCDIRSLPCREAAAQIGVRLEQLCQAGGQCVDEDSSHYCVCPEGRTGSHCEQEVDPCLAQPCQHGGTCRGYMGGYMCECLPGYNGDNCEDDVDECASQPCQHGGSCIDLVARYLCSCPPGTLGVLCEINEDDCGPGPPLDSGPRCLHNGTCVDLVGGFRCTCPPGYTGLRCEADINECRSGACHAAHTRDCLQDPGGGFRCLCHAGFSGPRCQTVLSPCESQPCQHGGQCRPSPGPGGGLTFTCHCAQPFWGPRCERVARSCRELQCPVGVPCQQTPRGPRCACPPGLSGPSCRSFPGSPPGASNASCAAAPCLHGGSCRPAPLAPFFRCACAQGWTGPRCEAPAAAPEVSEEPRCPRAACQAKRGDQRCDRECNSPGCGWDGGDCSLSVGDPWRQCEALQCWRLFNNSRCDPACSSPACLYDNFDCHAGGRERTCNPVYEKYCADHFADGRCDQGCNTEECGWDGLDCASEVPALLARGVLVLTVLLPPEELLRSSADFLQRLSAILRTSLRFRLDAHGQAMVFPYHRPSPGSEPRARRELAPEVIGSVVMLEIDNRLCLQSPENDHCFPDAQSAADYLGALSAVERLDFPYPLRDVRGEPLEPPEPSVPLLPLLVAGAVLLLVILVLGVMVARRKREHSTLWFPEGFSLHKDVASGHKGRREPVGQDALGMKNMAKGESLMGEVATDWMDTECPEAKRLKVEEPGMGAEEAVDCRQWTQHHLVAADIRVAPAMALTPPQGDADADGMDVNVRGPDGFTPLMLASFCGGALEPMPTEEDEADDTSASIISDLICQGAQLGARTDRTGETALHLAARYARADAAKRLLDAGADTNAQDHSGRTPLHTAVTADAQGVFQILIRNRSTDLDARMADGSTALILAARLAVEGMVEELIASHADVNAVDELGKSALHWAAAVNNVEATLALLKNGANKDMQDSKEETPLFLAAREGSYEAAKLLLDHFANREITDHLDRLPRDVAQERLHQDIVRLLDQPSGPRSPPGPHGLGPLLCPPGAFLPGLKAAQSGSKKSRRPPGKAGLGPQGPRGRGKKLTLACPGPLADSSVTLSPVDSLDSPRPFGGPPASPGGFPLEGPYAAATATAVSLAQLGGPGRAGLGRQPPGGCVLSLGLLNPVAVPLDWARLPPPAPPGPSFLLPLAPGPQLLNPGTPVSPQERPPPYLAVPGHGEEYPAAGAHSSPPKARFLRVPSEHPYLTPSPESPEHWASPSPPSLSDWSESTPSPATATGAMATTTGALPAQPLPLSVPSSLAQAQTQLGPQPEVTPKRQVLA
Sequence of Epidermal growth factor receptor (Homo sapiens) (P00533 whole entry, looked up): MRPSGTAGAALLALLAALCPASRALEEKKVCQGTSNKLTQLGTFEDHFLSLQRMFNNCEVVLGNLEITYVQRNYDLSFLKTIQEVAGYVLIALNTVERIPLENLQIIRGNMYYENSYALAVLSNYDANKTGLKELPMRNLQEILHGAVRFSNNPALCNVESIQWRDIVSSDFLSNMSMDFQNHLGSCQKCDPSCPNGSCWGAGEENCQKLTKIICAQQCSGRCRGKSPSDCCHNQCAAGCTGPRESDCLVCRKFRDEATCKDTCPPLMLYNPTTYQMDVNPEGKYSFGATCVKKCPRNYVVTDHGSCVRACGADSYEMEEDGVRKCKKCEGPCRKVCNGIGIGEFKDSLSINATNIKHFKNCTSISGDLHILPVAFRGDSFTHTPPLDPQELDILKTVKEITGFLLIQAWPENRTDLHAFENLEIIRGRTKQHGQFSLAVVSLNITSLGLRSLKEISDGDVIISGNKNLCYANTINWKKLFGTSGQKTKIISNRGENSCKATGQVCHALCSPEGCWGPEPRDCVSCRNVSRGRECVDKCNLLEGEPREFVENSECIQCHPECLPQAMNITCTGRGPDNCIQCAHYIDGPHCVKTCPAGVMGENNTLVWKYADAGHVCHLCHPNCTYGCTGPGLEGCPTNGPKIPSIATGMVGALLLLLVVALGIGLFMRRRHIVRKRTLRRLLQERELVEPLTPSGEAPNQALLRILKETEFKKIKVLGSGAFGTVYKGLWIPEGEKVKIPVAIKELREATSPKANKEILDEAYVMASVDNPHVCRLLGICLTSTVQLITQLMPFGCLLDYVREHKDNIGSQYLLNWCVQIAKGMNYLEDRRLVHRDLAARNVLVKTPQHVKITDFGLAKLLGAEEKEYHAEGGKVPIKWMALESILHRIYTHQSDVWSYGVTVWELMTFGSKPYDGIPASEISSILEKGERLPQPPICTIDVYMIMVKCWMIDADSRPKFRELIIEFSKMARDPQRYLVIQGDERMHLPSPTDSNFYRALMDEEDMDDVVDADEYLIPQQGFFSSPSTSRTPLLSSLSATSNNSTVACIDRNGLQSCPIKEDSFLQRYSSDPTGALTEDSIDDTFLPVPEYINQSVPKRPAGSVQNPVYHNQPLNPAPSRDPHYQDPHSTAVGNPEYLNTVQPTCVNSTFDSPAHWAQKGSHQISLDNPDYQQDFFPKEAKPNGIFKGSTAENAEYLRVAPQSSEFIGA

Structure (SMILES)	composite z-score [1]	z-score [2]	z-score [3]	z-score [4]	composite z-score [5]	z-score [6]	composite z-score [7]	composite z-score [8]	composite z-score [9]	composite z-score [10]	composite z-score [11]	composite z-score [12]	composite z-score [13]	z-score [14]	composite z-score [15]	composite z-score [16]	composite z-score [17]	composite z-score [18]	composite z-score [19]	composite z-score [20]
COC(=O)C1(CC(C)C)C=C2C(=C(c3ccccc3)C(=O)C2C)CN1 (stereo not given)	-0.291	-0.201 (inactive)	0.424 (inactive)	1.71 (inactive)	2.16	-0.326 (inactive)	1.1	-1.13	0.141	0.917	0.055	1.49	1.36	1.45 (inactive)	0.896	-0.713	0.233	0.261	-1.19	1.53
C=CCC(OC(C)=O)[C@@H]1[C@@H](N(Cc2cc3ccccc3o2)C(=O)Cc2ccc(F)cc2)c2cc(OCCCO)ccc2N1C(=O)Cc1ccc2ccccc2c1 (stereo not given in full)	-0.241	-0.689 (inactive)	-0.761 (inactive)	-0.36 (inactive)	0.426	-1.16 (inactive)	-0.0736	0.129	-0.413	-0.185	-0.255	-0.203	0.426	-0.123 (inactive)	-0.108	-0.657	-0.805	-0.656	-0.607	0.779
O=C1CS(=O)(=O)C(c2cccc([N+](=O)[O-])c2)N1c1ccccc1 (stereo not given)	-0.0065	-2.58 (inactive)	-2.56 (inactive)	-0.811 (inactive)	1.85	0.672 (inactive)	0.554	0.253	0.336	0.583	0.175	0.913	0.157	-0.856 (inactive)	1.03	0.117	0.591	0.6	0.625	0.32
CO[C@H]1O[C@H](CO)[C@@H](OC(=O)CCc2ccccc2)[C@@H]2OC(=O)[C@@H](Cc3ccccc3)C/C=C/C[C@H](Cc3ccccc3)C(=O)O[C@@H]12	1.35	-0.0668 (inactive)	0.0286 (inactive)	5.61 (inactive)	1.25	0.241 (inactive)	-0.119	0.435	0.922	-0.067	0.228	0.253	0.585	-1.57 (inactive)	0.469	0.714	-0.199	1.11	0.46	0.925
CCOC(=O)[C@@H]1CCCCN1C(=O)C(=O)OC	0.828	0.0293 (inactive)	0.656 (inactive)	-0.131 (inactive)	0.377	0.66 (inactive)	-0.0728	0.415	0.717	-0.133	0.157	-0.0335	-0.402	1.11 (inactive)	0.549	0.547	0.243	0.751	0.333	-0.206
COC(=O)[C@@]1(Cc2ccc(F)cc2)[C@H]2c3cc(C(=O)N4CCCC4)n(CCc4c[nH]c5ccccc45)c3C[C@H]2CN1C(=O)c1ccccc1	1.38	0.519 (inactive)	1.68 (inactive)	7.25 (inactive)	3.42	-1.3 (inactive)	0.323	0.462	1.01	0.0688	0.539	0.948	1.03	-0.593 (inactive)	0.894	1.32	0.549	1.21	0.113	0.834
COC(=O)[C@@]1(Cc2ccccc2)[C@H]2c3cc(C(=O)N4CCCC4)n(CCc4ccccn4)c3C[C@H]2CN1C(=O)c1ccccc1	0.123	-0.789 (inactive)	0.741 (inactive)	0.0746 (inactive)	3.93	0.026 (inactive)	0.754	0.678	0.915	0.338	1.04	0.897	1.02	-2.09 (inactive)	0.874	1.14	0.142	0.921	-0.37	1.11
CN(C)C(=O)[C@@]1(Cc2ccccc2CN=[N+]=[N-])N=C(c2ccc(OCCCO)cc2)O[C@H]1c1ccccc1N=[N+]=[N-]	1.43	-0.415 (inactive)	0.417 (inactive)	5.36 (inactive)	3.37	0.151 (inactive)	0.445	0.452	1.14	0.242	1.63	0.842	1	-0.731 (inactive)	0.884	0.588	-0.239	0.724	-0.451	0.987
C=CC[C@]1(C(=O)N2CCCCC2)N=C(c2ccc(OCCCO)cc2)O[C@H]1c1ccccc1CN=[N+]=[N-]	1.54	-1.66 (inactive)	-0.442 (inactive)	-0.837 (inactive)	3.19	0.937 (inactive)	-0.013	0.562	1.08	-0.0512	1.21	0.258	0.622	-0.234 (inactive)	1.21	1.31	0.128	0.922	0.263	0.851
NC(=O)[C@@]1(Cc2ccccc2)COC(c2ccc(OCCCO)cc2)=N1	-0.57	1.2 (inactive)	0.196 (inactive)	1.19 (inactive)	3.05	1.05 (inactive)	-0.0736	-0.555	-0.537	-0.136	0.0491	0.618	0.836	0.444 (inactive)	0.594	-0.923	-0.377	-0.807	-0.636	0.663
